Screening data (PubChem)
Lassa entry inh: qHTS for Inhibitors of binding or entry into cells for Lassa Virus. Lassa virus pseudotype entry inhibition, cell reporter. AID 540256, 2011. Potency, µM (top dose mostly 37.9 µM), usual class: inhibitors. 300,000 tested, 1.2% active; calls by dose curve; tested in HEK293 cells; further: nearly all actives have a fitted effect of over 50% in size
FMDV antiviral: High Throughput Screening for Foot and Mouth Disease Virus Antivirals | FMDV antiviral cell-based qHTS | Potency, µM (series often up to 57.9 µM), hits mostly inhibitors | 410,000 tested, 1.2% active | AID 1159524, 2015; calls by dose curve; tested in HEK293T cells; further: read-out not given here; nearly all actives have a fitted effect of over 45% in size
HCV inhibitor: qHTS Assay for Inhibitors of Hepatitis C Virus (HCV); Huh7.5.1 HCVcc-Cre infection, luciferase reporter, 44 h; Potency, µM (highest dose often 41.8 µM), hits mostly inhibitors; 340,000 tested, 3.4% active; AID 651820, 2012; active means well fitted inhibition curve with a large enough effect; inconclusive means small, poorly fitted or top-dose-only effect, or another doubt; inactive means no such curve, though single readings can be large or run the other way
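After 44 h co-culture of compound, cells and HCVcc-Cre (~0.5 moi), substrate is added for 15 min at room temperature and luciferase measured over 15 sec. Cells were seeded at 1,000/well and pre-cultured 4 h.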
SARS PLpro yeast: qHTS of Yeast-based Assay for SARS-CoV PLP; Potency, µM (highest dose often 32.9 µM), most hits filed as activators; AID 485353, 2010; 330,000 tested, 0.19% active; S. cerevisiae expressing SARS-CoV PLpro, growth rescue; calls by dose curve; further: nearly all actives have a fitted effect of over 55% in size
HCMV inh: qHTS Assay for inhibitors of the human cytomegalovirus (HCMV) | HFF cells, HCMV-luciferase reporter, 72 h; stronger effect = lower value | activity change, negative = inhibition, % at 57.5 µM | 410,000 tested, 4.5% active | AID 1259415, 2018; in the data active means activity change below about -60%; inconclusive means no clear call, values can overlap the other calls; inactive means above about -39%
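HFF cells seeded 16 h at 37C, treated with compounds, infected with luciferase-reporter HCMV at MOI 1 PFU/cell; luciferase read at 72 h post infection, normalized to buffer-only and Salinomycin controls.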
Marburg entry inh: qHTS for inhibitors of binding or entry into cells for Marburg Virus. Marburg virus pseudotyped entry inhibition, cell reporter. Potency, µM (titrated, usually from 37.8 µM), usual class: inhibitors. 300,000 tested, 1.8% active; calls by dose curve; tested in HEK293 cells
Numbers stand for hits; i = inactive; ? = inconclusive; nt = no result shown. Only some compounds are listed: those with a hit (about 8% of all), similar ones and a draw of the others.

SMILES | Lassa entry inh | FMDV antiviral | HCV inhibitor | SARS PLpro yeast | HCMV inh | Marburg entry inh
CC(C)Oc1ccc(C(=O)NC(=S)Nc2ccc(CN3CCOCC3)cc2)cc1 | i | ? | ? | i | i | ?
Cc1cccn2cc(-c3cccc(S(=O)(=O)N4CC(C)OC(C)C4)c3)nc12 (stereo not given) | nt | i | i | i | i | nt
CCOc1ccccc1NC(=O)Cn1c(=O)n(-c2ccc(C)c(C)c2)c(=O)c2oc3ccccc3c21 | ? | i | nt | nt | i | nt
COc1ccc(-c2c3c(nc4sc(C(=O)Nc5ccccc5)c(N)c24)CCC3)cc1 | i | i | i | nt | i | i
Cc1ccc(N2C(=O)/C(=C/N3CCN(C(=O)c4ccco4)CC3)C(=O)NC2=S)cc1C | i | i | i | i | -101.0 | i
Cc1c(C(=O)NCCc2cccnc2)cnn1-c1ncc2c(n1)-c1ccccc1CC2 | nt | i | nt | nt | nt | nt
Cc1cc(C)n(S(=O)(=O)c2ccccc2)n1 | i | i | i | i | i | i
CCOC(=O)c1ccc(NC(=O)CCCn2nc(C)c3sc4ccccc4c3c2=O)cc1 | i | i | nt | nt | i | i
Cc1c(Cl)cccc1NS(=O)(=O)c1ccc2[nH]cc(C(=O)NC3CCCC3)c(=O)c2c1 | i | i | nt | nt | i | ?
COc1ccc(N(C)S(=O)(=O)c2cccc(C(=O)NCC3CCCO3)c2)cc1 (stereo not given) | ? | i | i | i | ? | i
C=C(C)COc1ccc(-c2ncncc2-c2ccccc2OC)c(O)c1 | i | ? | ? | i | -69.4 | ?
CC(C)c1ccc(CN2CCN(C(=O)CCl)CC2)cc1 | ? | 18µM | 11µM | i | -69 | ?
Cc1ccc(N(CN2C(=O)[C@H]3CC=CC[C@@H]3C2=O)C(=O)c2ccco2)cc1Cl | nt | nt | nt | nt | nt | i
Cc1ccc(N2CC(NC(=O)c3cccs3)CC2=O)cc1C (stereo not given) | i | i | nt | nt | i | nt
Cc1ccc2nc(-c3ccc(NC(=O)CCS(=O)(=O)c4ccccc4)cc3)sc2c1 | 1.84µM | ? | ? | i | -71.2 | ?
COc1ccc(-n2c(CC3C(=O)N(C)c4ccc(C)cc43)nc3ccccc3c2=O)cc1 (stereo not given) | i | ? | nt | nt | i | i
CCOc1nc(NCCc2ccc(OC)c(OC)c2)nc(N2CCN(c3ccc(OC)cc3)CC2)n1 | ? | i | i | i | i | i
COc1ccc(CCNc2oc(COc3ccc(Cl)cc3)nc2C#N)cc1OC | i | 32µM | nt | nt | i | ?
CSc1cccc(NC(=O)C2CCCN(c3ncnc4c3nc3n4CCCCC3)C2)c1 (stereo not given) | nt | ? | 22µM | i | ? | nt
CCOc1ccc(Oc2ccccc2NS(=O)(=O)c2ccc(CCC(=O)O)cc2)cc1 | nt | ? | i | i | -64.4 | nt
CC(C)CCOc1ccc(Cn2c(=O)oc3ccccc32)cc1 | i | i | nt | nt | i | i
CCOC(=O)CSc1nc(-c2ccc(C)cc2C)cc(-c2ccccc2)c1C#N | i | i | nt | nt | ? | nt
Cc1nn(Cc2ccc(Cl)cc2)c(C)c1NC(=O)Cn1nc([N+](=O)[O-])c(Cl)c1C | i | i | 3.16µM | i | i | ?
Nc1n[nH]c(-c2ccc(Br)cc2)c1Cl | i | i | i | i | -108.6 | i
COc1cc(OC)c(OC)cc1CN1CCc2nc(N3CCN(c4ncccn4)CC3)ncc2C1 | i | ? | nt | nt | -71 | nt
SMILES | Lassa entry inh | FMDV antiviral | HCV inhibitor | SARS PLpro yeast | HCMV inh | Marburg entry inh
COc1cc(CN2CCN(c3cccc(Cl)c3)CC2)cc(OC)c1OC | i | i | i | i | i | i
Cc1cc2c(cc1NS(=O)(=O)c1cccc(C#N)c1)n(C)c(=O)c(=O)n2C | i | i | nt | nt | i | nt
O=C(/C=C/c1ccccc1)NC(NC(=S)Nc1ccc(Cl)cc1Cl)C(Cl)(Cl)Cl (stereo not given) | ? | i | 10µM | i | nt | ?
CCCOc1ccc(C(=O)Nc2nonc2-c2ccc(OCC)cc2)cc1 | i | i | nt | nt | i | i
CCOC(=O)C(C)Sc1nc(-c2ccccc2Cl)cc(-c2ccccc2)c1C#N (stereo not given) | i | i | nt | nt | i | ?
CN(Cc1ccccc1)S(=O)(=O)c1ccc2[nH]cc(C(=O)NCC3CCCO3)c(=O)c2c1 (stereo not given) | i | ? | nt | i | -107 | i
COc1ccccc1-c1ccc(C(=O)N(C)CC2COCCO2)c(N2CCN(c3ccccc3F)CC2)n1 (stereo not given) | nt | i | nt | nt | nt | nt
S=C(NCc1ccccn1)NN=Cc1ccccn1 | 12.6µM | i | ? | nt | -98.7 | ?
Cc1nn(-c2ccccc2)c(C)c1/C=N/NC(=O)c1cc(-c2ccc(Cl)s2)[nH]n1 | 10µM | 4µM | ? | i | i | 9.2µM
COc1ccc(OC)c(NC(=O)CCc2c(C)nc3c(c(C)nn3C(C)(C)C)c2C)c1 | i | i | nt | nt | i | ?
CCC(Cn1nnc2ccccc2c1=O)NC(=O)Nc1ccc(C)cc1C (stereo not given) | i | i | nt | nt | i | i
COc1cc(C(=O)Nc2cccc(C)n2)ccc1OCC(=O)N1CCOCC1 | nt | i | i | i | i | nt
O=c1nc(N/N=C/c2ccccn2)cn[nH]1 | 3.55µM | i | ? | i | i | ?
CC(=Nc1ccccc1)C1=C(O)C(Cc2ccccc2)NC1=O (stereo not given) | i | i | i | nt | -76.4 | i
CC(=O)Nc1ccc2c(c1)OCO2 | i | i | i | i | i | i
C=CCc1cccc(/C=N/NC(=O)c2ccccc2OC)c1O | i | i | ? | i | -97 | ?
COc1ccc(OCC(=O)Nc2ccc(C(=O)OCc3cc(=O)n4nc(C)sc4n3)cc2)cc1 | i | 10µM | nt | nt | i | nt
CC(C)C(=O)N1CCN(c2ccccc2NC(=O)c2cccc3ccccc23)CC1 | ? | ? | ? | i | -65 | ?
Cc1cc(=O)oc2c3c(cc(OCC(=O)Nc4cccnc4)c12)OC(C)(C)CC3 | nt | i | ? | i | i | nt
CN(C)CCOC(c1ccc(Cl)cc1)c1ccccn1 (stereo not given) | nt | i | ? | i | i | nt
CCN(CC)c1ccc(NC(=S)Nc2ccc(F)cc2)cc1 | i | i | 11µM | i | i | ?
COc1cccc(Cn2c(=O)oc3ccccc32)c1 | ? | i | i | i | i | ?
CC(=O)Nc1ccc(S(=O)(=O)c2ccnc3cc(Cl)ccc23)cc1 | nt | 32µM | nt | nt | -83 | nt
Cc1cccc(OCC(=O)Nc2ccc(N3CCN(C(=O)c4ccccc4)CC3)cc2)c1C | i | 14.1µM | ? | i | i | i
O=C(CN1C(=O)c2ccccc2S1(=O)=O)c1cccc(Br)c1 | 1.26µM | 10µM | i | i | i | ?
COc1ccc(NC(=O)c2cc(-c3ccncc3)nc3ccc(Br)cc23)cc1OC | i | i | 12.6µM | i | -89.7 | ?
COc1cccc(OC)c1C(=O)Nc1cccc(S(=O)(=O)Nc2ccccc2Cl)c1 | nt | i | i | i | i | nt
O=C(Nn1c(Cc2ccccc2)nc2ccccc2c1=O)c1c(O)c2cccc3c2n(c1=O)CCC3 | nt | i | i | i | -66 | nt
